Values joined by “and” are separate entries in the source; they are usually repeats but may differ in a detail not shown here. Identical values can stand only once. Results filed as inconclusive are left out. Where a call stands in place of a potency, no number is given. Values without a mark were called inactive. Active and inactive are the calls of the source. Calls come from the whole dose curve; as a rule, active = well fitted curve in the direction sought with a large enough effect; inconclusive = small, poorly fitted or top-dose-only effect, or another doubt; inactive = no such curve, though single readings can be large; an effect the other way counts as inactive or inconclusive.
Assays:
[1] = Viability qHTS for spleen associated tyrosine kinase inhibitor (SYKi) naive MV4-11 cells (AID 1963823); note: nearly all actives have a fitted effect of over 40% in size; note: potency is the fitted concentration of half-maximal effect
Method in brief: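 SYKi-naive MV4-11 AML cells, 500 per well, were exposed to library compounds for 72 hr at 37 C, 5% CO2. Viability was then read by CellTiter-Glo luminescence after 10 min at room temperature.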

[2] = Quantitative highthroughput screen to assess conditional lethalithy of NOMO1 cells grown in RPMI1640 with untreated serum (RPMI+s) (AID 1963876); note: nearly all actives have a fitted effect of over 35% in size
Method in brief: (§1)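 Each medium arm—HPLM with 10% dialyzed FBS, or RPMI1640 with 5 mM glucose and 10% untreated or dialyzed FBS—was screened against an 11-point, 3-fold compound titration for 48 h at 37 °C, with CellTiter-Glo luminescence as endpoint.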

[3] = Quantitative highthroughput screen to assess conditional lethalithy of NOMO1 cells grown in RPMI1640 with dialyzed fetal bovine serum (RPMI+ds) (AID 1963877); note: series mostly up to about 46 µM; nearly all actives have a fitted effect of over 30% in size
Method in brief: as §1

[4] = Quantitative highthroughput screen to assess conditional lethalithy of NOMO1 cells grown in Human Plasma-Like Medium with dialyzed fetal bovine serum (HPLM+ds) (AID 1963878); note: nearly all actives have a fitted effect of over 35% in size
Method in brief: as §1

[5] = Quantitative highthroughput screen to assess conditional lethalithy of P12 Ichikawa cells grown in Human Plasma-Like Medium with dialyzed fetal bovine serum (HPLM+ds) (AID 1963879); conditions: Potency: viability; note: series mostly up to about 46 µM; nearly all actives have a fitted effect of over 35% in size
Method in brief: as §1

[6] = Quantitative highthroughput screen to assess conditional lethalithy of P12 Ichikawa cells grown in RPMI1640 with dialyzed fetal bovine serum (RPMI+ds) (AID 1963880); conditions: Potency: P12-Ichikawa viability; note: nearly all actives have a fitted effect of over 35% in size
Method in brief: as §1

[7] = Quantitative highthroughput screen to assess conditional lethalithy of P12 Ichikawa cells grown in RPMI1640 with untreated serum (RPMI+s) (AID 1963881); conditions: Potency: viability; note: nearly all actives have a fitted effect of over 35% in size; note: potency is the fitted concentration of half-maximal effect; for Viability: series mostly up to about 46 µM
Method in brief: as §1

[8] = Quantitative highthroughput screen to assess conditional lethalithy of SEM cells grown in Human Plasma-Like Medium with dialyzed fetal bovine serum (HPLM+ds) (AID 1963882)
Method in brief: as §1

[9] = Quantitative highthroughput screen to assess conditional lethalithy of SEM cells grown in RPMI1640 with unreated serum (RPMI+s) (AID 1963883); note: nearly all actives have a fitted effect of over 35% in size; note: potency is the fitted concentration of half-maximal effect
Method in brief: as §1

[10] = Cellular viability qHTS for adrenocortical cancer (ACC) cell line SW-13 (AID 1963989); conditions: SW-13 ACC cells viability, CellTiter-Glo, 48 h; activity (max response): hits give low values;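 note: cells grown in serum-free medium with ITS supplement; nearly all actives have a fitted effect of over 65% in size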
Method in brief: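 SW-13 cells in ITS-supplemented serum-free DMEM were plated overnight, then exposed for 48 h at 37C to compound titrations (up to 46 uM final). Viability was read by CellTiter-Glo luminescence; four-parameter logistic fits gave IC50 and efficacy.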

[11] = Cellular viability qHTS for adrenocortical cancer (ACC) cell line NCI-H295R (AID 1963990); note: nearly all actives have a fitted effect of over 60% in size
Method in brief: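 Luminescent ATP read-out (CellTiter-Glo, 20 min RT) after 48 h drug exposure of NCI-H295R cells; a titration up to 46 uM final. Data normalized to doxorubicin (100% inhibition) and DMSO (0%); 4-parameter fit gives IC50, max response.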

[12] = Quantitative highthroughput screen to assess conditional lethalithy of SEM cells grown in RPMI1640 with dialyzed fetal bovine serum (RPMI+ds) (AID 1963884); note: nearly all actives have a fitted effect of over 35% in size; note: potency is the fitted concentration of half-maximal effect; for Viability: series mostly up to about 46 µM
Method in brief: as §1

SMILES	Potency [1]	Potency [2]	Potency [3]	Potency [4]	Potency [5]	Potency [6]	Potency [7]	Potency [8]	Potency [9]	activity (max response) [10]	Potency [11]	Potency [12]
COCCCN1CCC(NC(=O)c2cc(Cl)c(N)c3c2OCC3)CC1	inactive	inactive	inactive	inactive	inactive	inactive	18.7 µM (active)	inactive	inactive	15.7% and -2.89%	inactive	
CN1C[C@H]2c3ccccc3Oc3ccc(Cl)cc3[C@@H]2C1	26.6 µM (active)	inactive	inactive	inactive	inactive	inactive	inactive		26.4 µM (active)	-18.3%		23.5 µM (active)
O=C1c2cccc(O)c2C(=O)c2c(O)cc(CO)cc21	8.33 µM (active)	inactive	inactive	inactive	inactive		inactive	inactive		13.5%	inactive	inactive
CC(=O)[C@H]1CC[C@H]2[C@@H]3CC=C4C[C@@H](O)CC[C@]4(C)[C@H]3CC[C@]12C	5.96 µM (active)	inactive	inactive	inactive	inactive	inactive	inactive	inactive	inactive	14.9% and 3.3%	inactive	inactive
COc1ccc2c(c1)c(CC(=O)OCC(=O)O)c(C)n2C(=O)c1ccc(Cl)cc1	inactive	inactive	inactive	inactive	inactive	inactive	inactive	inactive	inactive	-2.34%	inactive	inactive
N[C@@H](CC(=O)N1CCn2c(nnc2C(F)(F)F)C1)Cc1cc(F)c(F)cc1F	inactive	inactive	inactive	inactive	inactive	inactive	inactive			-2.25%	inactive	
O=C(NCCS(=O)(=O)c1ccc(C(F)(F)F)cn1)c1ccc(Cl)cc1	inactive	inactive	inactive	inactive	inactive	inactive	inactive	inactive		0.68%	inactive	inactive

— PubChem BioAssay (NCATS)
